Inconclusive results are not listed. Activity calls are given as the source filed them. Unless noted, calls follow the shape of the dose curve; as a rule, active = well fitted inhibition curve with a large enough effect; inconclusive = small, poorly fitted or top-dose-only effect; inactive = flat fitted curve, though single readings scatter.
Tests used:
[1] = S16 Schwann cell PMP22 intronic element beta-lactamase assay (AID 624044; calls by dose curve; also: nearly all actives have a fitted effect of over 15% in size); settings: S16 rat Schwann cells, PMP22 element beta-lactamase FRET, 24 h; ratio activity, negative = inhibition: at 38.3 µM (top of the series)
In short: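 Beta-lactamase reporter under a PMP22 intronic regulatory element in stable S16 rat Schwann cells; 24 h compound exposure. 460 nm blue signal normalized between DMSO (0%) and potassium clavulanate, with 535 nm FRET tracking viability; curves classed by r2 and response.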

3D7 = experiment: qHTS profiling for inhibitors of Plasmodium falciparum proliferation (AID 504749); also: nearly all actives have a fitted effect of over 60% in size; settings: P. falciparum in erythrocytes, SYBR Green DNA, 72 h; series mostly up to 28.7 µM
In short: (§1)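 Quantitative HTS: compounds pinned into medium, infected erythrocytes added (0.3% parasitemia, 2.5% hematocrit), 72 h culture at 37 C under 5% CO2. Saponin/Triton lysis with SYBR Green I, overnight RT, then fluorescence read.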

CP185 = experiment: as above; settings: P. falciparum in erythrocytes, SYBR Green DNA, 72 h; series mostly up to 28.7 µM
In short: as §1

CP203 = experiment: as above; settings: P. falciparum in erythrocytes, SYBR Green DNA, 72 h; series mostly up to 28.7 µM
In short: as §1

CP211 = experiment: as above; settings: P. falciparum in erythrocytes, SYBR Green DNA, 72 h; series mostly up to 28.7 µM
In short: as §1

CP217 = experiment: as above; settings: P. falciparum in erythrocytes, SYBR Green DNA, 72 h; series mostly up to 28.7 µM
In short: as §1

CP250 = experiment: as above; settings: P. falciparum in erythrocytes, SYBR Green DNA, 72 h; series mostly up to 28.7 µM
In short: as §1

CP252 = experiment: as above; settings: P. falciparum in erythrocytes, SYBR Green DNA, 72 h; series mostly up to 28.7 µM
In short: as §1

CP256 = experiment: as above; settings: P. falciparum in erythrocytes, SYBR Green DNA, 72 h; series mostly up to 28.7 µM
In short: as §1

CP262 = experiment: as above; settings: P. falciparum in erythrocytes, SYBR Green DNA, 72 h; series mostly up to 28.7 µM
In short: as §1

CP265 = experiment: as above; settings: P. falciparum in erythrocytes, SYBR Green DNA, 72 h; series mostly up to 28.7 µM
In short: as §1

CP291 = experiment: as above; settings: P. falciparum in erythrocytes, SYBR Green DNA, 72 h; series mostly up to 28.7 µM
In short: as §1

CP305 = experiment: as above; settings: P. falciparum in erythrocytes, SYBR Green DNA, 72 h; series mostly up to 28.7 µM
In short: as §1

CP315 = experiment: as above; settings: P. falciparum in erythrocytes, SYBR Green DNA, 72 h; series mostly up to 28.7 µM
In short: as §1

CP335 = experiment: as above; settings: P. falciparum in erythrocytes, SYBR Green DNA, 72 h; series mostly up to 28.7 µM
In short: as §1

DIV30 = experiment: as above; settings: P. falciparum in erythrocytes, SYBR Green DNA, 72 h; series mostly up to 28.7 µM
In short: as §1

ECU = experiment: as above; settings: P. falciparum in erythrocytes, SYBR Green DNA, 72 h; series mostly up to 28.7 µM
In short: as §1

HB3 = experiment: as above; settings: P. falciparum in erythrocytes, SYBR Green DNA, 72 h; series mostly up to 28.7 µM
In short: as §1

N140 = experiment: as above; settings: P. falciparum in erythrocytes, SYBR Green DNA, 72 h; series mostly up to 28.7 µM
In short: as §1

TAB113 = experiment: as above; settings: P. falciparum in erythrocytes, SYBR Green DNA, 72 h; series mostly up to 28.7 µM
In short: as §1

Measured: Potency

CC12CCC3C4CCC(=O)C(O)=C4CCC3C1CCC2OC(=O)CCC1CCCC1 (stereo not given)
inactive: all assays above

C[C@H](N)Cc1ccccc1
inactive: all assays above

CCCCCC(O)C1C(=O)OC(C)C(O)\C=C/C=C\C=C/C=C\C=C(\C)C(O)C(O)C(O)CC(O)CC(O)CC(O)CC(O)CC1O (stereo not given)
not listed: [1]
inactive: all other assays above

Cc1cc(C)cc(C(=O)OC2CC3CCC(C2)N3C)c1 (stereo not given)
not listed: [1] | ECU
inactive: all other assays above

C#C[C@]1(O)CC[C@H]2[C@@H]3CCC4=CC(=O)CCC4(C)[C@H]3CCC21C (stereo not given in full)
inactive: all assays above

C=CC[C@]1(O)CCC2C3CCC4=CCCCC4C3CCC21C (stereo not given in full)
not listed: HB3
inactive: all other assays above

CN1C2CCC1C(C(=O)O)C(OC(=O)c1ccccc1)C2 (stereo not given)
inactive: all assays above

Nc1nc(O)c(-c2ccccc2)o1
not listed: TAB113
inactive: all other assays above

OC[C@@H](O)[C@H]1O[C@@H]2OC(C(Cl)(Cl)Cl)O[C@H]2[C@H]1O (stereo not given in full)
inactive: all assays above

C[C@]12C=CC(=O)C=C1CC[C@@H]1C2CC[C@]2(C)OC(=O)CCC12 (stereo not given in full)
inactive: all assays above

[S]=[Sb][S][Sb]=[S]
inactive: all assays above

From PubChem BioAssay (NCATS)
